Here are results for eight compounds from PubChem BioAssay (NCI).

About 83,000 compounds went through this panel and 20% of them were active in at least one assay; those are over-represented in the sample as a whole.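 Single-concentration screen, 48 h exposure, 96-well plates. Endpoint: percent growth. Below 10 = active.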 A number with no mark means an inactive call. Calls of active or inactive are those of the source.

What all share (test): NCI-60 one-dose screen, 48 h (100 = growth as untreated, 0 = no growth, -100 = all killed)
One assay deals with SK-MEL-2 melanoma. The following applies: 10 µM unless noted.
The next assay concerns EKVX NSCLC. The following applies: 10 µM unless noted.
Another assay relates to SN12C renal. The note with it: 10 µM unless noted.
Another assay deals with UO-31 renal. The note with it: 10 µM unless noted.
Another assay relates to TK-10 renal. The note with it: 10 µM unless noted.
For a further assay, the system named is ACHN renal. The following applies: 10 µM unless noted.
The next assay relates to CAKI-1 renal. The note with it: 10 µM unless noted.
Another assay concerns A498 renal. The note with it: 10 µM.
For a further assay, the system named is RPMI-8226 leukemia. The note with it: 10 µM unless noted.
The test system of a further assay is OVCAR-8 ovarian. The following applies: 10 µM unless noted.
A further assay relates to OVCAR-5 ovarian. The note with it: 10 µM unless noted.
For a further assay, the system named is OVCAR-4 ovarian. The note with it: 10 µM unless noted.
The next assay deals with SK-OV-3 ovarian. The note with it: 10 µM unless noted.
The next assay has as its system IGROV1 ovarian. The note with it: 10 µM unless noted.
A further assay deals with OVCAR-3 ovarian. The note with it: 10 µM unless noted.
For the next assay, the system named is HS 578T breast. The note with it: 10 µM unless noted.
The subject of another assay is CCRF-CEM leukemia. The following applies: 10 µM unless noted.
Another assay deals with MOLT-4 leukemia. The note with it: 10 µM unless noted.
In another assay the test system is SR leukemia. The following applies: 10 µM unless noted.
In the next assay the test system is HL-60(TB) leukemia. The note with it: 10 µM unless noted.

For the compound `COC(=O)CCC1=C(C)c2cc3[n-]c(cc4nc(cc5[n-]c(cc1n2)c(CCC(=O)OC)c5C)C=C4C)cc3C.[Cd+2]`, the growth in the assay on SK-MEL-2 melanoma is 32.4%; in the assay on EKVX NSCLC it was 62.2%; in the assay on SN12C renal, 71.2%; with UO-31 renal, 71.7%; in the assay on TK-10 renal it was 33.4%; with ACHN renal, 67.9%. Moreover, the growth was 63.3% with CAKI-1 renal; 34.4% with A498 renal; -1.53% (active) in the assay with RPMI-8226 leukemia; 68.7% with OVCAR-8 ovarian; 103% in the assay on OVCAR-5 ovarian; 37.7% with OVCAR-4 ovarian. Moreover, the growth in the assay on SK-OV-3 ovarian is 83.5%; in the assay on IGROV1 ovarian it was 35.1%; in the assay on OVCAR-3 ovarian, -58.1% (active); with HS 578T breast, 39.8%.

With `CN1CC(CNC(=O)OCc2ccccc2)CC2c3cccc4c3c(cn4C)CC21` (stereo unspecified), the growth is 47.2% with SK-MEL-2 melanoma; 71.8% in the assay with EKVX NSCLC; 45% in the assay with SN12C renal; 32.5% in the assay on UO-31 renal; 53.9% with TK-10 renal; 39.7% with ACHN renal. Moreover, the growth is 52.9% in the assay with CAKI-1 renal; 57.6% with A498 renal; 45.7% in the assay with CCRF-CEM leukemia; 62.4% with OVCAR-8 ovarian; 64.6% in the assay on OVCAR-5 ovarian; 69% in the assay with SK-OV-3 ovarian. Also, the growth in the assay on IGROV1 ovarian was 52.6%; in the assay on OVCAR-3 ovarian it was 61.9%; in the assay with HS 578T breast, 49.4%.

In the case of `CC(C)=CCc1c(O)c(C(=O)CC(C)C)c(O)c2c(-c3ccccc3)cc(=O)oc12`, the growth in the assay with SK-MEL-2 melanoma is 40.5%; with EKVX NSCLC it was 36.7%; with SN12C renal, 33.7%; in the assay with UO-31 renal, 44.9%; in the assay on TK-10 renal, 56.8%; in the assay with ACHN renal, 59.4%. In addition, the growth was 52.4% in the assay on CAKI-1 renal; 32.6% with A498 renal; 23.6% in the assay with CCRF-CEM leukemia; 38.5% in the assay with MOLT-4 leukemia; 41.5% with SR leukemia; 8.71% (active) in the assay with RPMI-8226 leukemia. The growth in the assay with OVCAR-8 ovarian was 47.6%; in the assay on OVCAR-5 ovarian, 84.9%; in the assay on OVCAR-4 ovarian, 68.7%; with SK-OV-3 ovarian, 60.9%; with IGROV1 ovarian, 62.9%; in the assay on OVCAR-3 ovarian, 33.9%. The growth with HS 578T breast is 47%.

Take `CCOP(=O)(Nc1ccc2c(c1)/C(=N/NC(N)=S)c1ccccc1-2)OCC`: the growth was 110% in the assay on SK-MEL-2 melanoma; 92.9% in the assay on EKVX NSCLC; 81.9% in the assay on SN12C renal; 91.8% in the assay on UO-31 renal; 104% with TK-10 renal; 89.9% with ACHN renal. The growth was 97.4% in the assay with CAKI-1 renal; 96.3% in the assay with A498 renal; 85.6% with CCRF-CEM leukemia; 92% in the assay with MOLT-4 leukemia; 109% in the assay with SR leukemia; 93.5% in the assay on RPMI-8226 leukemia. In addition, the growth in the assay on OVCAR-8 ovarian was 94.7%; in the assay with OVCAR-5 ovarian it was 105%; in the assay on OVCAR-4 ovarian it was 96.9%; in the assay on SK-OV-3 ovarian, 114%; with IGROV1 ovarian, 132%; in the assay on OVCAR-3 ovarian it was 105%. In the assay with HS 578T breast, the growth is 82%.

With `COc1cccc(/C=C/[N+](=O)[O-])c1`, the growth in the assay on SK-MEL-2 melanoma was 97.4%; with EKVX NSCLC it was 89.2%; in the assay on SN12C renal, 99.5%; with UO-31 renal, 45.8%; with TK-10 renal, 90.9%; in the assay on ACHN renal, 74.7%. Also, the growth in the assay with CAKI-1 renal was 96.8%; in the assay on A498 renal, 43.8%; in the assay on CCRF-CEM leukemia, 51.2%; with MOLT-4 leukemia it was 50.4%; with SR leukemia it was -21.6% (active); in the assay with RPMI-8226 leukemia, -21.2% (active). Moreover, the growth was 79.6% in the assay on OVCAR-8 ovarian; 92.8% with OVCAR-5 ovarian; 104% with OVCAR-4 ovarian; 94.4% in the assay with SK-OV-3 ovarian; 55.8% in the assay on IGROV1 ovarian; 75.2% in the assay with OVCAR-3 ovarian. In the assay on HS 578T breast, the growth is 95%.

Turning to `COc1cc(NCCCN=C(N)N)c2ncccc2c1`, the growth is 27.8% with SK-MEL-2 melanoma; 70.6% in the assay on EKVX NSCLC; 2.57% (active) in the assay with SN12C renal; 89.4% in the assay on UO-31 renal; 80% in the assay on TK-10 renal; 100% with ACHN renal. Further, the growth was 97.9% in the assay on CAKI-1 renal; 73.6% in the assay with A498 renal; 95.8% with CCRF-CEM leukemia; 94.1% in the assay with MOLT-4 leukemia; 102% in the assay with SR leukemia; 85.4% in the assay with RPMI-8226 leukemia. The growth is 81.2% with OVCAR-8 ovarian; 86.2% in the assay on OVCAR-5 ovarian; -95.8% (active) in the assay with OVCAR-4 ovarian; 93.4% in the assay on SK-OV-3 ovarian; 36% with IGROV1 ovarian; 7.99% (active) in the assay on OVCAR-3 ovarian. Besides, the growth with HS 578T breast is 88.8%.

On to `CCOC(=O)N[C@H]1CCc2c(Br)c(OC)c(OC)c(OC)c2-c2ccc(SC)c(=O)cc21`, for which the growth in the assay on SK-MEL-2 melanoma is 43.5%; in the assay with EKVX NSCLC, 45.4%; in the assay with SN12C renal it was 24.3%; in the assay with UO-31 renal, 27.3%; in the assay with TK-10 renal, 42.1%; in the assay on ACHN renal it was 24.4%. For the same compound, the growth in the assay on CAKI-1 renal was 3.95% (active); in the assay on HL-60(TB) leukemia it was -39.9% (active); with CCRF-CEM leukemia it was 1.82% (active); in the assay with MOLT-4 leukemia, 5.92% (active); with SR leukemia it was -5.77% (active); in the assay with RPMI-8226 leukemia, -6.15% (active). The growth with OVCAR-8 ovarian was 20.2%; in the assay with OVCAR-5 ovarian, 32.5%; with OVCAR-4 ovarian, 5.73% (active); in the assay with SK-OV-3 ovarian, 52.1%; in the assay on IGROV1 ovarian, 12.1%; in the assay with OVCAR-3 ovarian it was -29.4% (active).

For the compound `CNCc1cccnc1`, the growth in the assay with SK-MEL-2 melanoma was 112%; in the assay with EKVX NSCLC, 114%; in the assay with SN12C renal, 111%; in the assay with UO-31 renal, 93.9%; in the assay on TK-10 renal, 113%; with ACHN renal, 106%. In addition, the growth was 92% with CAKI-1 renal; 104% in the assay with A498 renal; 96.6% in the assay on CCRF-CEM leukemia; 101% in the assay on RPMI-8226 leukemia; 103% with OVCAR-8 ovarian; 114% in the assay with OVCAR-5 ovarian. Moreover, the growth with SK-OV-3 ovarian was 106%; in the assay on IGROV1 ovarian it was 114%; with OVCAR-3 ovarian, 115%; in the assay on HS 578T breast it was 107%.
